Broadly, the inhibition is the drop in the measured response relative to a control, in per cent.

This passage reports inhibition results from PubChem BioAssay AID624255 (Broad Institute, 2012).

Where “and” joins values, the source holds several entries; their conditions need not be identical. Equal entries are not always repeated. In all, about 77,000 compounds went through this assay and about 4,600 (6%) were called active. Another 1% or so got no clear call; they are omitted.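 How the source made its calls: active means mean inhibition above about 93%, with at least 55% of replicates each passing it (limit read from the data, passing the limit was not always enough); inconclusive means only one of those two conditions holds; inactive means neither condition holds.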 Only a selection was taken, and actives are over-represented in it overall.

The assay in a line: growth inhibition of T. cruzi in host fibroblasts – cell-based, beta-gal Tulahuen parasites, NIH3T3 host, luminescence, primary screen (AID 624255). Conditions: T. cruzi beta-gal in NIH3T3, GalScreen luminescence, 90 h; at 8.34 µM; active compounds read high.
For the molecule `O=C(C[C@H]1CC[C@H]2[C@@H](COC[C@H](O)CN2C(=O)c2ccncc2)O1)NCc1cc(F)cc(F)c1`, the inhibition was 43.6% (inactive).
To `CO[C@@H]1CN(C)C(=O)c2cc(NC(=O)C3CCCCC3)ccc2OC[C@@H](C)N(C(=O)Nc2ccc(C(F)(F)F)cc2)C[C@H]1C` belongs 15.6% (inactive).
Consider `C[C@@H]1CN([C@H](C)CO)S(=O)(=O)c2ccc(C#CC(C)(C)O)cc2O[C@@H]1CN(C)Cc1ccccc1`, for which the inhibition is 34.1% (inactive).
To `COc1ccc(C#Cc2cnc3c(c2)C(=O)N([C@@H](C)CO)C[C@H](C)[C@@H](CN(C)C(C)=O)O3)cc1` belongs 110% (active); to `O=C(c1ccccc1F)N1C[C@H]2[C@@H](c3ccccc31)[C@@H](CO)N2C(=O)c1ccc(F)cc1`, 103% (active); to `O=C(C[C@@H]1CC[C@H]2[C@@H](COC[C@@H](O)CN2C(=O)c2ccc3c(c2)OCO3)O1)NC1Cc2ccccc2C1`, -11.4% (inactive).
Take `Cc1ccccc1S(=O)(=O)N1[C@H](C#N)[C@H](c2ccccc2)[C@H]1CO`: the inhibition is -43.9% (inactive).
As to `CC(C)C#Cc1ccc2c(c1)O[C@H](CN(C)CC1CCOCC1)[C@@H](C)CN([C@H](C)CO)S2(=O)=O`, the inhibition was 93.8% (inactive).
Turning to `COc1ccc(NC(=O)N(C)C[C@@H]2Oc3c(NC(=O)NC4CCCCC4)cccc3C(=O)N([C@H](C)CO)C[C@H]2C)cc1`, the inhibition is 2.44% (inactive).
For `C[C@@H]1CN([C@@H](C)CO)C(=O)c2cc(NC(=O)Nc3cccc4ccccc34)ccc2O[C@@H](C)CCCCO[C@H]1CN(C)Cc1ccccc1`, the inhibition is 112% (active).
The result for `C[C@@H]1CCCCO[C@H](CN(C)S(=O)(=O)c2ccc(Cl)cc2)[C@@H](C)CN([C@H](C)CO)C(=O)c2cc(NC(=O)Nc3ccc4c(c3)OCO4)ccc2O1` reads 82.9% (inactive); that for `C[C@H]1CN([C@@H](C)CO)C(=O)c2cc(C#Cc3ccccc3F)cnc2O[C@H]1CN(C)C`, 87.2% (inactive); that for `CNC[C@@H]1Oc2cc(C#CC3CCCC3)ccc2S(=O)(=O)N([C@@H](C)CO)C[C@@H]1C`, 61% (inactive).
To `CCCN(C)C[C@@H]1Oc2cc(C#CC3CCCCC3)ccc2S(=O)(=O)N([C@@H](C)CO)C[C@@H]1C` belongs 42.1% (inactive); to `C[C@@H]1CN([C@@H](C)CO)S(=O)(=O)c2ccc(-c3ccc(F)cc3)cc2O[C@H]1CN(C)C(=O)c1ccccc1F`, 84.8% (inactive); to `COc1cccc(C(=O)Nc2ccc3c(c2)C(=O)N(C)C[C@@H](OC)[C@H](C)CN(C(=O)C2CCOCC2)[C@H](C)CO3)c1`, 9.28% (inactive).
`C[C@@H]1CN([C@H](C)CO)S(=O)(=O)c2ccc(C#CC3CCCC3)cc2O[C@@H]1CN(C)C(=O)Cc1ccncc1`: the inhibition was 117% (active).
To `O=C(C1CCC1)N1C[C@@H]2[C@H](c3ccccc31)[C@H](CO)N2C(=O)c1ccccc1` belongs 11.8% (inactive).
The result for `O=C(Nc1cccc(F)c1)N1CCCCN2[C@H](CO)[C@H](c3ccc(C#CC4CC4)cc3)[C@@H]2C1` reads 122% (active); that for `C[C@H](CO)N1C[C@H](C)[C@@H](CN(C)C(=O)C2CC2)Oc2ncc(-c3cccc(C#N)c3)cc2C1=O`, 68.3% (inactive).
In the case of `C/C=C/c1ccc([C@H]2[C@@H](CO)N[C@@H]2CN(CC)C(=O)CN2CCOCC2)cc1`, the inhibition was -25.4% (inactive).
Turning to `CN(C)CC#Cc1ccc([C@H]2[C@@H](CO)N(C(=O)C3CCC3)[C@H]2C#N)cc1`, the inhibition was 69.2% (inactive).
On to `C[C@@H]1CN([C@@H](C)CO)C(=O)c2cc(-c3ccc(F)cc3)cnc2O[C@H]1CN(C)C(=O)c1ccncc1`, for which the inhibition is 64.3% (inactive).
The result for `CN1C[C@H](O)COC[C@H]2O[C@H](CC(=O)NC3CCC3)CC[C@@H]21` reads -61.9% (inactive); that for `CO[C@H]1CN(C)C(=O)c2ccc(NC(C)=O)cc2OC[C@H](C)N(CC2CC2)C[C@@H]1C`, 5.22% (inactive); that for `CCCC#Cc1ccc2c(c1)O[C@@H](CN(C)C(=O)CC)[C@@H](C)CN([C@H](C)CO)S2(=O)=O`, 67% (inactive).
As to `CO[C@@H]1CC[C@H]2CCOc3c(C#N)cccc3C(=O)N(C)C[C@@H](OC)[C@H](C)C(=O)N(C)C[C@@H]1O2`, the inhibition is 20.8% (inactive).
The result for `COc1ccc(CN(C)C[C@H]2OCCCC[C@H](C)Oc3ccc(NC(=O)Nc4ccc5c(c4)OCO5)cc3C(=O)N([C@H](C)CO)C[C@@H]2C)cc1` reads 98.7% (active).
The result for `C[C@@H]1CN([C@@H](C)CO)C(=O)c2c(c3ccccc3n2C)-c2ccccc2CO[C@@H]1CN(C)S(=O)(=O)c1ccc(F)cc1` reads -18% (inactive); that for `OC[C@H]1[C@H](c2ccc(-c3ccccc3F)cc2)[C@H]2CN(Cc3cncnc3)CCCCN21`, 69.5% (inactive).
To `O=C(C[C@@H]1CC[C@H]2[C@@H](COC[C@H](O)CN2S(=O)(=O)c2ccc(F)cc2)O1)N[C@H]1CCN(Cc2ccccc2)C1` belongs 67.7% (inactive); to `C[C@@H]1CN([C@@H](C)CO)C(=O)c2cc(NC(=O)CCCN(C)C)ccc2O[C@@H](C)CCCCO[C@@H]1CN(C)S(=O)(=O)c1ccc(Cl)cc1`, 25.4% (inactive); to `O=C(C[C@H]1CC[C@H]2[C@@H](COC[C@@H](O)CN2Cc2cccc(C(F)(F)F)c2)O1)NCc1ccncc1`, 73.9% (inactive).
Consider `C[C@@H]1CN([C@H](C)CO)C(=O)c2cccc(NC(=O)c3nc4ccccc4s3)c2O[C@H]1CN(C)S(=O)(=O)c1ccc(Cl)cc1`, for which the inhibition is 55.8% (inactive).
The result for `C[C@@H]1CN([C@@H](C)CO)S(=O)(=O)c2ccc(-c3cncnc3)cc2O[C@@H]1CN(C)C(=O)C1CC1` reads 21.1% (inactive).
Turning to `O=C(Nc1ccccc1)N1CCCCN2[C@H](CO)[C@@H](c3ccc(C#Cc4ccccn4)cc3)[C@H]2C1`, the inhibition is 108% (active).
`O=C(C[C@H]1CC[C@H]2[C@@H](COC[C@H](O)CN2S(=O)(=O)c2cccc(Cl)c2)O1)Nc1ccccc1`: the inhibition was 11.3% (inactive).
On to `C[C@H]1CN([C@@H](C)CO)S(=O)(=O)c2ccc(C#CCN(C)C)cc2O[C@H]1CN(C)C(=O)c1ccccc1F`, for which the inhibition is 36.4% (inactive).
Consider `C[C@@H]1CCCCO[C@@H](CN(C)S(C)(=O)=O)[C@@H](C)CN([C@@H](C)CO)C(=O)c2cc(NS(=O)(=O)c3ccc(Cl)cc3)ccc2O1`, for which the inhibition is 46.7% (inactive).
With `COc1cccc(NC(=O)N(C)C[C@H]2Oc3ncc(C4=CCCCC4)cc3C(=O)N([C@H](C)CO)C[C@H]2C)c1`, the inhibition is -8.07% (inactive).
Take `CN1c2ccc(Br)cc2[C@H]2[C@H](CCN2S(=O)(=O)c2ccccc2)[C@@H]1CO`: the inhibition was 95.5% (inactive).
To `COC(=O)C[C@@H]1CC[C@@H]2[C@H](COc3ccc(NC(=O)c4ccccc4OC)cc3C(=O)N2C)O1` belongs 44.4% (inactive).
`O=C(NCc1ccccn1)[C@@H]1[C@@H](CO)[C@@H]2Cn3c(ccc(/C=C/c4ccccc4)c3=O)[C@H]1N2CC1CC1`: the inhibition was 110% (active).
As for `C[C@@H]1CN([C@H](C)CO)C(=O)c2cc(C#CCN(C)C)cnc2O[C@H]1CN(C)C(=O)Cc1ccncc1`, the inhibition is 67.2% (inactive).
Consider `CCCC#Cc1ccc([C@@H]2[C@@H](C#N)N(C(=O)C3CCC3)[C@H]2CO)cc1`, for which the inhibition was 92.4% (inactive).
The result for `CC(=O)N(C)C[C@@H]1[C@@H](c2ccc(-c3ccccc3F)cc2)[C@@H](CO)N1C(C)=O` reads 113% (active); that for `C[C@@H]1CCCCO[C@H](CN(C)C(=O)Nc2cccc3ccccc23)[C@@H](C)CN([C@H](C)CO)C(=O)c2cc(NS(=O)(=O)c3cccs3)ccc2O1`, 87.5% (inactive).
The result for `COc1ccc(S(=O)(=O)N(C)C[C@H]2OCCCC[C@H](C)Oc3ccc(NS(=O)(=O)c4ccc(F)cc4)cc3C(=O)N([C@@H](C)CO)C[C@@H]2C)cc1` reads 108% (active).
The result for `CN1C(=O)c2cc(NC(=O)c3cnccn3)ccc2OC[C@@H]2O[C@H](CC(=O)N[C@@H]3CCN(Cc4ccccc4)C3)CC[C@@H]21` reads 105% (active).
For `COc1cccc(S(=O)(=O)Nc2ccc3c(c2)[C@H]2C[C@H](CC(=O)NCc4ccc(Cl)cc4)O[C@H](CO)[C@H]2O3)c1`, the inhibition is 159% (active).
The result for `C[C@@H](O)C#Cc1ccc([C@@H]2[C@@H](CO)N3CCCCN(C(=O)c4ccc(F)cc4)C[C@@H]23)cc1` reads 26.5% (inactive).
The result for `C[C@@H]1CN([C@H](C)CO)S(=O)(=O)c2ccc(C#CCN(C)C)cc2O[C@H]1CN(C)C(=O)CC1CC1` reads 92.5% (inactive); that for `CCS(=O)(=O)Nc1ccc2c(c1)C(=O)N(C)C[C@@H](OC)[C@@H](C)CN(C(=O)COC)[C@H](C)CO2`, -5.98% (inactive).
Regarding `O=C(NCC1CCCCC1)[C@H]1[C@H](CO)[C@H]2Cn3c(cccc3=O)[C@H]2N1C(=O)CC1CC1`, the inhibition was 101% (active).
`C[C@@H]1CCCCO[C@@H](CN(C)C(=O)Nc2cccc3ccccc23)[C@@H](C)CN([C@H](C)CO)C(=O)c2cc(NS(C)(=O)=O)ccc2O1`: the inhibition is -3.68% (inactive).
To `C/C=C/c1cnc2c(c1)C(=O)N([C@H](C)CO)C[C@H](C)[C@@H](CN(C)C(=O)Nc1ccc(C(F)(F)F)cc1)O2` belongs 108% (inactive); to `COc1ccc(S(=O)(=O)Nc2ccc3c(c2)C(=O)N([C@@H](C)CO)C[C@H](C)[C@@H](CN(C)S(=O)(=O)c2ccc(F)cc2)OCCCC[C@H](C)O3)cc1`, 85% (inactive); to `COc1ccccc1NC(=O)N1CCCCN2[C@H](C1)[C@H](c1ccc(-c3ccccc3)cc1)[C@@H]2CO`, 119% (active).
On to `CCC(=O)N1C[C@@H](C)[C@H](OC)CN(C)C(=O)c2ccc(NC(=O)Nc3ccccc3)cc2OC[C@@H]1C`, for which the inhibition was 13.5% (inactive).
As to `O=S(=O)(NC[C@H]1[C@@H](c2ccccc2)[C@@H](CO)N1CC1CC1)c1ccccc1`, the inhibition was 10.3% (inactive).
In the case of `COc1ccc(NC(=O)Nc2ccc3c(c2)C(=O)N([C@H](C)CO)C[C@@H](C)[C@@H](CN(C)C(=O)NC(C)C)OCCCC[C@H](C)O3)cc1`, the inhibition is 38.7% (inactive).
Turning to `CN(C)C(=O)c1ccc(-c2ccc([C@@H]3[C@@H](CO)N4CCCCN(Cc5cncnc5)C[C@@H]34)cc2)cc1`, the inhibition is 55.5% (inactive).
The result for `COc1ccccc1-c1ccc2c(c1)[C@H]1[C@H](CCN1S(=O)(=O)c1ccccc1)[C@@H](CO)N2` reads 77.3% (inactive); that for `O=C(C[C@H]1CC[C@H]2[C@@H](COC[C@H](O)CN2CCC(F)(F)F)O1)N1CCC(Cc2ccccc2)CC1`, 65.1% (inactive).
On to `C[C@H](CO)N1C[C@H](C)[C@@H](CN(C)Cc2cccnc2)Oc2ncc(/C=C/c3ccccc3)cc2C1=O`, for which the inhibition was 12.8% (inactive).
In the case of `O=C(CN1CCOCC1)N[C@@H]1CC[C@H](CCNS(=O)(=O)c2ccccc2F)O[C@H]1CO`, the inhibition is 2.08% (inactive).
To `COc1ccc(S(=O)(=O)Nc2ccc3c(c2)C(=O)N([C@H](C)CO)C[C@@H](C)[C@H](CN(C)Cc2ccccc2)O3)cc1` belongs 13.7% (inactive); to `CCCC(=O)Nc1ccc2c(c1)OC[C@H](C)N(CCC)C[C@@H](C)[C@@H](OC)CN(C)C2=O`, -74.1% (inactive); to `O=C(Nc1ccccc1F)N1CCCCN2[C@H](CO)[C@@H](c3ccc(-c4cccnc4)cc3)[C@H]2C1`, 104% (active).
Regarding `COc1ccc(S(=O)(=O)Nc2ccc3c(c2)C(=O)N([C@H](C)CO)C[C@H](C)[C@@H](CN(C)C)OCCCC[C@H](C)O3)cc1`, the inhibition is 17.4% (inactive) and 81.8% (inactive).
